# D2 ag-1: activates the human D2 dopamine receptor; P14416; DiscoveRx PathHunter D2 beta-arrestin, luminescence, 90 min; 100% = 57 uM dopamine signal; activation, % (concentration not given with the values); actives 0.084% (n = 360,000); in the data active means activation above about 40%; inconclusive means between about 15% and that limit
# Target sequence (P14416 whole entry, looked up): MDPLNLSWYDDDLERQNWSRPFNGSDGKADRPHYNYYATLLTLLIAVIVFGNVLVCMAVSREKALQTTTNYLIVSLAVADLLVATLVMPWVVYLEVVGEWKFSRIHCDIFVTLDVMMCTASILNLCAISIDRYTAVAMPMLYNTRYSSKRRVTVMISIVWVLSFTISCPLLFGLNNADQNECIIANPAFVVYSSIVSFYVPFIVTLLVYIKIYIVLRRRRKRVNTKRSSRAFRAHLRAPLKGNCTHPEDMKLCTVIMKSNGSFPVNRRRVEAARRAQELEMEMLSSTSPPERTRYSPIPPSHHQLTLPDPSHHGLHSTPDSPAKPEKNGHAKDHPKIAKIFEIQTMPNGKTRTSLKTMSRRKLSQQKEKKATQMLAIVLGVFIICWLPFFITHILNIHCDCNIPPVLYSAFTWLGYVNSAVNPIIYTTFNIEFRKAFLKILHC
#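 Agonist mode: compounds alone added to overnight-plated D2 PathHunter cells for 90 min at 37 C, with 57 uM final dopamine (EC100) defining full response. Beta-arrestin recruitment detected by chemiluminescent reagent, read after 1 h at ambient temperature.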
# D2 PAM-1: positive allosteric modulators of human D2 dopamine receptor. P14416. DiscoveRx D2 beta-arrestin cells, luminescence, 90 min; 100% = 57 uM dopamine signal. potentiation, % (concentration not given with the values). actives 0.23% (n = 360,000). AID 624464; in the data active means potentiation above about 50%; inconclusive means mostly about 30% to 49%
#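 PathHunter beta-arrestin assay in DiscoveRx D2 cells. Compounds were added with an EC20 of dopamine (50 nM final) for 90 min at 37 deg C. Luminescence was read 1 h after detection reagent, with 57 uM dopamine as the EC100 control.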
# D2 antagonist: antagonizes the human D2 dopamine receptor. P14416. HEK293 TREx D2 cells, calcium flux, dopamine EC80. inhibition, % at 10 µM. actives 2% (n = 340,000). AID 485344; in the data active means inhibition above about 30%; inactive means below that, where a call was filed; further: 0% is about no effect
#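 Measurement of antagonist activity uses fluorescent calcium dye in inducible HEK293 T-REx D2 cells: 10 s baseline, compound addition with 180 s read, EC80 dopamine addition with a further 180 s read.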
# D2 ag-2: D2 dopamine receptor (human) agonism | P14416 | HEK293 T-REx D2 cells, calcium flux agonist mode | activation, % at 2 µM | actives 0.53% (n = 340,000);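 active means activation over 3 SD above normal in the single-dose calcium agonist read, cut at about 30% in these data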; further: 0% is about no effect
#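 Agonism is scored from calcium flux in a force-coupled, inducible HEK293 cell line expressing D2, read kinetically for 180 s after compound addition against dopamine controls.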
# D2 PAM-2: D2 dopamine receptor (human) potentiation | P14416 | HEK293 T-REx D2, calcium flux, EC20 dopamine potentiation | potentiation, % at 10 µM | actives 0.34% (n = 340,000) | AID 485347;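 active means potentiation over 3 SD above the plate norm, cut at about 30% in these data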; further: 0% is about no effect
#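 Primary screen. Calcium kinetics in induced HEK293 T-REx D2 cells: compound pre-addition 180 s, EC20 dopamine, 180 s more.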
# The depositor's hits bear a star; ? = inconclusive; . = no result shown. Rows were chosen to be rich in hits. Some 2.4% of all compounds tested hit in one or more screens of this group.
SMILES,D2 ag-1,D2 PAM-1,D2 antagonist,D2 ag-2,D2 PAM-2
CCc1ccc(NC(=S)NC2CC3CCCC(C2)N3Cc2ccccc2)cc1 (configuration not stated),-2,-21,40*,0,8
CC1=C(C(=O)OCc2ccccc2)C(c2ccccc2Br)NC(=O)N1 (configuration not stated),97*,?,0,1,1
Cn1nc(-c2ccccn2)nc2c(=O)n(C)c(=O)nc1-2,8,-1,-8,2,7
Cn1c(=O)c2[nH]c(-c3ccccc3)c(O)c2n(C)c1=O,?,108*,11,5,9
O=C(COc1ccccc1)N/N=C/c1sc(=O)n(Cc2cccc(C(=O)O)c2)c1Cl,3,-4,44*,0,-5
CN1CCN(C(=O)CSc2nc(-c3ccco3)cc(C(F)(F)F)n2)CC1,1,-15,-15,-1,-6
Cc1cc(C)n(-c2ccc([N+](=O)[O-])cc2)n1,2,-1,34*,-1,-2
O=C(C1COc2ccccc2O1)N1CCN(c2ccc(C(F)(F)F)cn2)CC1 (configuration not stated),2,-8,.,.,.
COc1ccc(-c2nc(SCC(=O)NC(C)CCc3ccccc3)n[nH]2)cc1 (configuration not stated),.,.,.,.,-5
O=C(Nc1ccc(O)cc1C(=O)O)c1cccs1,-1,10,35*,0,25
CCOC(=O)C1=C(C)N(CCCCCC(=O)O)C(=O)NC1c1cccc([N+](=O)[O-])c1 (configuration not stated),0,-25,2,0,6
CC1CCN(C(=S)NC(=O)c2ccco2)CC1,-1,-6,-9,-1,16
CCOc1ccc(NC(=O)C2CC(=O)OC2c2ccccc2)cc1 (configuration not stated),10,-5,-10,0,1
CC(=O)Nc1ccc(S(=O)(=O)N2CCCN(S(=O)(=O)c3ccc(C)cc3)CC2)cc1,1,-2,31*,0,-1
COc1ccc(-c2nn(C)c3sc(C(=O)Nc4cccc(F)c4)cc23)cc1OC,.,.,.,.,-26
NC(=S)N=Nc1c(O)cc(O)c2[nH]c(=O)ccc12,?,66*,.,.,.
O=C(NCCN1C(=O)S/C(=C\c2ccccc2)C1=O)C1CCN(S(=O)(=O)c2cccs2)CC1,-2,-9,33*,1,-11
CCc1ccc(S(=O)(=O)c2cnc3ccc(OC)cc3c2N2CCCC(C)C2)cc1 (configuration not stated),.,.,.,0,14
O=C(CSc1nc(O)c(C2CCCCC2)c(=O)[nH]1)N1CCOCC1,-2,-10,43*,0,-12
CC(=O)Nc1ccc(Oc2ccc(-c3noc(C)n3)cc2)cc1,1,4,16,0,-14
CC1(C)CC(n2c(NCCO)nc3c(c2=O)C2(CCCC2)Cc2ccccc2-3)CCO1 (configuration not stated),-1,-2,-13,1,34*
COc1ccc(C(C)=O)c(OC(=O)c2ccc(OC)c(OC)c2)c1,-3,-4,-2,1,36*
O=C(NCCCN1CCCCC1)c1ccc2c(c1)NC(=O)C(N1CCCCC1)S2 (configuration not stated),-6,-48,47*,0,-21
Cc1ccc(NC(=O)CN2C(=O)c3ccccc3S2(=O)=O)cc1C,-3,-5,-3,0,-3
Cc1nc(-c2ccc(F)cc2)c(CC(=O)N2CCN(S(=O)(=O)c3cccc(Cl)c3)CC2)s1,-1,-10,34*,-1,-2
SMILES,D2 ag-1,D2 PAM-1,D2 antagonist,D2 ag-2,D2 PAM-2
C(=C\c1ccccc1)/C=N/N1CCN(Cc2ccccc2)CC1,-4,-12,40*,-1,0
COc1cc(C(=O)NC2CCCc3ccccc32)cc(OC)c1C (configuration not stated),1,-4,55*,-3,.
CSc1ccccc1C(=O)OCC(=O)N1CCCC1=O,-5,-6,-9,0,52*
Cc1nnc(N2CCC(C(=O)N3CCCCC3)CC2)c2nn(-c3ccccc3)c(C)c12,.,.,.,-1,14
Cc1ccc(NC2CCCN(C(=O)c3cccnc3)C2)cc1C (configuration not stated),3,-4,36*,0,14
COc1ccc(NS(=O)(=O)c2ccc(C)c(C(=O)NC3CCN(Cc4ccccc4)CC3)c2)cc1,-3,-44,26,0,-24
COc1ccc(NC(=O)Cn2c(=O)n(CCc3ccccc3)c(=O)c3c4c(sc32)CCCC4)cc1,.,.,.,0,1
Cc1[nH]c2ccc(C(=O)NCCCN3CCN(C)CC3)cc2c1C,-2,-19,1,-1,-5
